Assay results as given in PubChem BioAssay AID588689 (Southern Research Specialized Biocontainment Screening …, 2011).
Several values for one entry are separate records, joined by “and”; a condition that tells them apart may be missing. Equal entries are not always repeated. In all, about 340,000 compounds went through this assay and about 1,000 (0.29%) were called active. Cut-off read from the data, not from the text of the source: inconclusive = inhibition above about 29% without an active follow-up result; inactive = below that. Not all results are given here. Measured potencies and affinities stand elsewhere.

Target: Genome polyprotein (Dengue virus type 2 (strain 16681-PDK53)) (UniProt P29991)
Experiment: Dengue-2 NS5 methyltransferase inhibitors, primary screen, biochemical, confirmation dose response (AID 588689)
Settings: Dengue-2 NS5 methyltransferase capping enzyme assay, at 25 µM, stronger effect = higher value
[1] = measured here: pilot screen replicate inhibition

Genome polyprotein (Dengue virus type 2 (strain 16681-PDK53)), sequence (P29991 whole entry, looked up): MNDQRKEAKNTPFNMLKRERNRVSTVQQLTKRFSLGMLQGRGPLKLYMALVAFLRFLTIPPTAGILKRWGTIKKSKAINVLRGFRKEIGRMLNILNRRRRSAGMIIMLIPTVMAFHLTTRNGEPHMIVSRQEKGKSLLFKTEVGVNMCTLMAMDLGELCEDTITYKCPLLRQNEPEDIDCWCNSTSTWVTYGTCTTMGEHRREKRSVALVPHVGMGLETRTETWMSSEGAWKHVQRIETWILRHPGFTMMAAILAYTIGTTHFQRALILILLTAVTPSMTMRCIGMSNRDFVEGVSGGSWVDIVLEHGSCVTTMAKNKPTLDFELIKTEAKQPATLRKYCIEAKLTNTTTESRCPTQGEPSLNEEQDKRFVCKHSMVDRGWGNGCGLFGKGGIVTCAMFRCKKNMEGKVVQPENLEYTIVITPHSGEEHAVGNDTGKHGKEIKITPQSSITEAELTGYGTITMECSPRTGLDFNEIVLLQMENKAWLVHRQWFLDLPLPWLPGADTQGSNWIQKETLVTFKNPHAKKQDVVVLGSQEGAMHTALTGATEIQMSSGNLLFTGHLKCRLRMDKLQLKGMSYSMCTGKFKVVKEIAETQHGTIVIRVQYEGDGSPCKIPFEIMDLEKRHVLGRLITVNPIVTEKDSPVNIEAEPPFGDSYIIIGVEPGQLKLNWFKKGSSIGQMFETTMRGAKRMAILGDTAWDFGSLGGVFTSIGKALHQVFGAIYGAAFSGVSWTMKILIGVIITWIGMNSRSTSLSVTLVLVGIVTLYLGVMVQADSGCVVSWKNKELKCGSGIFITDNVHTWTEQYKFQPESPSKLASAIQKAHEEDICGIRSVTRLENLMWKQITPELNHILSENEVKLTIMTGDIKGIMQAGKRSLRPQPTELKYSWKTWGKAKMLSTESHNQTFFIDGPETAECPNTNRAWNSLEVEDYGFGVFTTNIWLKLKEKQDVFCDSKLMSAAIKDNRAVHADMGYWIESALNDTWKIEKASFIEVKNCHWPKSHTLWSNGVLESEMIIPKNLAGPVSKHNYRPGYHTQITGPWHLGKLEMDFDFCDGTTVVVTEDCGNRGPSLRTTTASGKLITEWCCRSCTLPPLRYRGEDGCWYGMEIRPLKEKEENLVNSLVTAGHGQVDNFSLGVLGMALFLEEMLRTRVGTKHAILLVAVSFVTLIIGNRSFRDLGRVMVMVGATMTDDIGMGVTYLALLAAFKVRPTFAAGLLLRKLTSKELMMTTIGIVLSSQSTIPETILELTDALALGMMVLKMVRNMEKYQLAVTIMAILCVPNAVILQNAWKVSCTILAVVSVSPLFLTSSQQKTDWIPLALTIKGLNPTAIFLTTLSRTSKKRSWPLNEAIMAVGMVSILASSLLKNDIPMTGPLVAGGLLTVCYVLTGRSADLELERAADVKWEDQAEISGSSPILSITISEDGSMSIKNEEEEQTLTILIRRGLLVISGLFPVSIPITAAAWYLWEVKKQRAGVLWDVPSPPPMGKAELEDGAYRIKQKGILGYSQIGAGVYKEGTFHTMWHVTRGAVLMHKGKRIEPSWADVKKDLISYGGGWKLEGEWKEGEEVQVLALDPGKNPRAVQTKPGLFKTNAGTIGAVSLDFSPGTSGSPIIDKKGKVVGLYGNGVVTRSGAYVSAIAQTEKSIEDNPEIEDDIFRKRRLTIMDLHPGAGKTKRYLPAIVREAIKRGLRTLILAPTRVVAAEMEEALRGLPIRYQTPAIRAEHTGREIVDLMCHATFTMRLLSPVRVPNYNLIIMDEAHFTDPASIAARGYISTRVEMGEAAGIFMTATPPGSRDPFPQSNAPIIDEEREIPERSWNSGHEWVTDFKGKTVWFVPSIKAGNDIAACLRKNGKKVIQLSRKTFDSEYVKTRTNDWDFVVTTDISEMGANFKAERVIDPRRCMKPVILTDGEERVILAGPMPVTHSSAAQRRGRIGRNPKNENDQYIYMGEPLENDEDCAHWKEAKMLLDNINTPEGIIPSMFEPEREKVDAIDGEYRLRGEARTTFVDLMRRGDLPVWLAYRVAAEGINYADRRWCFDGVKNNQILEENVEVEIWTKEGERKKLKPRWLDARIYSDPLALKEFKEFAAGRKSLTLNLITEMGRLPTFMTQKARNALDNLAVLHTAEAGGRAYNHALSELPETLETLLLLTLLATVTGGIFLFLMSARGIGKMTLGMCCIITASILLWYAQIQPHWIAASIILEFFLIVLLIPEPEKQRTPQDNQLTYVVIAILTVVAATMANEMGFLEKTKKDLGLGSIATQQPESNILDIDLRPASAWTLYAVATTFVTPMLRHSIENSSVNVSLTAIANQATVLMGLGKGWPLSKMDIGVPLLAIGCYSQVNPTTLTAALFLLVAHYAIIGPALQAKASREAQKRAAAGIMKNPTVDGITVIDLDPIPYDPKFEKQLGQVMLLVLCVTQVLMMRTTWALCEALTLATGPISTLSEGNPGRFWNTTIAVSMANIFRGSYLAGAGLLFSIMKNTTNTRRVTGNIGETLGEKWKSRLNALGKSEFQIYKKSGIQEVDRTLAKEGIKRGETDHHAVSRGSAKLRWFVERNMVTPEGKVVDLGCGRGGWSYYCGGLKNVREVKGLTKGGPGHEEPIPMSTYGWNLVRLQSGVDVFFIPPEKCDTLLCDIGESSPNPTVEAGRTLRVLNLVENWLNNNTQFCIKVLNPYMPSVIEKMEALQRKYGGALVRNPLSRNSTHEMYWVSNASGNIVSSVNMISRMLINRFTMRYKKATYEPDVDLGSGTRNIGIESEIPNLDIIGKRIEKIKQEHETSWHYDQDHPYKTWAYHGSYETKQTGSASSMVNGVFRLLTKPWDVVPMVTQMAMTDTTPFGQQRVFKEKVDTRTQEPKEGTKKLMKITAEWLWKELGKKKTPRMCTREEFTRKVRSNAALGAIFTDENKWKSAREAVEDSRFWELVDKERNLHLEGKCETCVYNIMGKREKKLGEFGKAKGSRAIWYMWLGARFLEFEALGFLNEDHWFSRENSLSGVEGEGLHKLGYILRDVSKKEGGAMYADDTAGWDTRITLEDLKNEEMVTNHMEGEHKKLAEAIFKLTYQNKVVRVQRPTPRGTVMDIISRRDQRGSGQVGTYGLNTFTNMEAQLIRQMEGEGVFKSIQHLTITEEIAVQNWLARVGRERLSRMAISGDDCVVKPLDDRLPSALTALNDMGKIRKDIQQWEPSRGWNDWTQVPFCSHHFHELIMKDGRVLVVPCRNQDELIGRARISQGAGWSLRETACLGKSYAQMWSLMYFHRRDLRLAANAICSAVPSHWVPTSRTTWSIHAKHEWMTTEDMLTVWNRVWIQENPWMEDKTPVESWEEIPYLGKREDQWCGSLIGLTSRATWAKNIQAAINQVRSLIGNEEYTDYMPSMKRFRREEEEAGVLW

SMILES	inhibition	inhibition [1]
CN(C)c1ccc(C=c2c3cc(O)ccc3n3c2cc(-c2ccccc2)[n+]3C)cc1	27.4% (inactive)	
CN(C)c1ccc(C=c2c3ccccc3n3c2cc(-c2ccccc2)[n+]3C)cc1	16.6% (inactive)	
C[n+]1c(-c2ccccc2)cc2c(=Cc3ccccc3)c3ccccc3n21	-8.87% (inactive)	
COc1cc(C=c2c3ccccc3n3c2cc(-c2ccccc2)[n+]3C)cc(OC)c1OC	-32.8% (inactive)	
C=CCn1c(SCC#N)nc2ccccc2c1=O	0.54% (inactive)	
Cc1ccc(NC(=O)C(C)Sc2nnc(C)n2C)cc1 (stereo unspecified)	-10.5% (inactive)	-8.82%
Nc1ccc(N=Nc2ccc(O)cc2)c(N)n1	-2.31% (inactive)	
Oc1ccc(N=Nc2ccc3ccccc3c2)cc1	-0.57% (inactive)	
COc1ccc(NC(=O)C2CCCN(S(=O)(=O)c3ccc4[nH]c(=O)ccc4c3)C2)cc1OC (stereo unspecified)	-7.99% (inactive)	
CCN(CC)CCN(Cc1cc2cc3c(cc2[nH]c1=O)OCO3)C(=S)NCCCOC	-4.77% (inactive)	
Cc1[nH]c2ccccc2c1C1C(c2ccccc2)=NN=C(C(C)C)N1O (stereo unspecified)	-11.8% (inactive)	
CCCN(CCC)S(=O)(=O)c1cccc(-c2csc(C)n2)c1	-5.33% (inactive)	
COc1cccc(CN(C)C(=O)C2CSC3(C)CCC(=O)N23)c1OC (stereo unspecified)	-4.42% (inactive)	
COc1cc(/C=C2/NC(=O)N(Cc3ccccc3F)C2=O)cc(OC)c1O	1.47% (inactive)	
COc1cc(/C=C2/NC(=O)N(Cc3ccccc3F)C2=O)ccc1Oc1ccc([N+](=O)[O-])cn1	-0.72% (inactive)	
COc1ccc(Cl)cc1-c1nc(SCC(=O)N(C)C)n[nH]1	-2.97% (inactive)	
Cc1nc2sc(C(c3ccco3)N3CCc4ccccc4C3)c(O)n2n1 (stereo unspecified)	-4.07% (inactive)	
CCCCNC(=O)c1onc(CSc2ccccc2C)c1C(=O)O	7.73% (inactive)	
CCCCNC(=O)c1onc(CSc2ccccc2CC)c1C(=O)O	6.29% (inactive)	
Cc1cccc(NC(=O)N(Cc2nc3ccccc3c(=O)[nH]2)C2CCCC2)c1	-1.56% (inactive)	
CN(C)S(=O)(=O)c1cccc(-n2sc3ccccc3c2=O)c1	-48.9% (inactive)	
Cc1ccc(S(=O)(=O)Nc2cccc(S(=O)(=O)Nc3ccccc3C(=O)O)c2)c(C)c1	17.5% (inactive)	

SMILES	inhibition	inhibition [1]
O=C(O)c1cccc(-n2sc3ccccc3c2=O)c1	-2.4% (inactive)	
CCOc1ccc(Br)cc1S(=O)(=O)Nc1cccc(S(=O)(=O)Nc2ccccc2C(=O)O)c1	11.4% (inactive)	
CN(CCOc1ccccc1)C(=O)c1cc(S(=O)(=O)N2CCOCC2)ccc1Cl	-7.25% (inactive)	
NS(=O)(=O)c1ccc(NC(=O)Cc2cccs2)cc1	0% (inactive)	
O=c1[nH]c2cc([N+](=O)[O-])cc(Cl)c2c2ccccc12	5.75% (inactive)	
CNC(=O)CN1C(=O)NC2(CCc3ccccc3C2)C1=O (stereo unspecified)	0.74% (inactive)	
COCC(C)n1c(SCC(=O)NC(=O)Cc2ccccc2)nc2ccccc2c1=O (stereo unspecified)	1.46% (inactive)	
CSc1nsc(SCC(=O)Nc2ccc(Cl)c(C(=O)O)c2)n1	8.31% (inactive)	
O=C(CSc1n[nH]c(-c2ccncc2)n1)Nc1ccc(Cl)c(C(=O)O)c1	0.89% (inactive)	
O=C(Cn1cnc([N+](=O)[O-])n1)N/N=C/c1cc(Cl)ccc1O	-13.5% (inactive)	
NS(=O)(=O)c1ccc(NS(=O)(=O)c2ccc(NC(=O)C3CC3)cc2)cc1	15.1% (inactive)	
Cc1csc(SCC(=O)Nc2ccc(F)cc2Cl)n1	-8.4% (inactive)	
O=C(Nc1ncccc1Cl)C(Sc1ccccc1)c1ccccc1 (stereo unspecified)	-1.88% (inactive)	-5.46%
CNC(=O)Oc1ccc2c(c1)[C@]1(C)CCN(C)[C@@H]1N2C	-1.49% (inactive) and -0.75% (inactive)	
CNC(=O)Oc1ccc2c(c1)[C@]1(C)CCN(C)C1N2C (stereo partly specified)	0% (inactive)	
O=C(Nc1ccc(Cl)cc1)Nc1ccc2c(c1)N1CCN=C1S2	-47.1% (inactive)	
COC(=O)c1ccccc1NC(=O)CSc1nccn1C	0.56% (inactive)	
COc1cc(-c2ccc3sc(-c4ccsc4)c(C#CCO)c3c2)cc(OC)c1OC	3.31% (inactive)	
Cc1ccc(C2=C(O)C(=O)C(c3ccc(C)cc3)=C(O)C2=O)cc1	2.31% (inactive)	
Cc1ccc(C2=C(O)c3ccccc3C(=O)C2=O)cc1	10.5% (inactive)	
COc1ccc([N+](=O)[O-])cc1-c1[nH]c(-c2ccc(C(=O)O)cc2)nc1-c1ccccc1	-2.87% (inactive)	
CC(=O)Nc1ccc(S(=O)(=O)Nc2c(C)nn(-c3ccccc3)c2C)cc1	-3.38% (inactive)	

SMILES	inhibition	inhibition [1]
COc1cc(NC(=O)C2CCCCC2)c2ncccc2c1	-4.93% (inactive)	
COc1cc(NCc2ccccc2O)c2ncccc2c1	-1.29% (inactive)	
CCN(CCCNC(=O)CNC(=O)c1nn(-c2ccc(OC)cc2OC)c(=O)c2ccccc12)c1cccc(C)c1	-2.2% (inactive)	
Cc1cccc(-n2ccnc2SCC(=O)Nc2cc(C)on2)c1	-6.93% (inactive)	
COc1ccc2[nH]c3c(c2c1)CCN1C(=O)C(CC(=O)NC(C)(C)C)C[C@H](C(=O)N(C(C)C)C(C)C)[C@@]31C (stereo partly specified)	-6.62% (inactive)	-4.89%
Cc1cc(NS(=O)(=O)c2ccc(NC(=O)CSc3nc4sc(C(=O)O)c(C)c4c(=O)[nH]3)cc2)no1	1.64% (inactive)	
Cc1cc(C)nc(SCC(=O)Nc2ccc(S(=O)(=O)Nc3cc(C)on3)cc2)n1	-0.67% (inactive)	
O=C1C(=O)N(C/C=C/c2ccccc2)c2ccccc21	-12.9% (inactive)	
N#CCCn1cc(/C=N/O)c(-c2ccc(F)cc2)n1	-2.03% (inactive)	
CC1(C)CC(=O)C(=Cc2cn(-c3ccccc3)nc2-c2ccccc2)C(=O)C1	27.8% (inactive)	
CC1=NN(c2ccccc2)C(=O)/C1=C\c1cn(CCC#N)nc1-c1ccc(Cl)cc1	5.39% (inactive)	
CC1(C)CC(=O)C(=Cc2cn(-c3ccccc3)nc2-c2ccc(Cl)cc2)C(=O)C1	-1.09% (inactive)	
CC1=NNC(=O)/C1=C\c1cn(-c2ccccc2)nc1-c1ccccc1	10.9% (inactive)	
N#CCCn1cc(/C=C2\NC(=S)N(c3ccccc3)C2=O)c(-c2ccc(F)cc2)n1	-8.84% (inactive)	
Cc1ccc(NC(=O)c2cc(-c3cc(Cl)ccc3O)n[nH]2)cc1C	-6.12% (inactive)	
COc1cccc(N2CCN(C(=O)CNC(=O)c3sc4ccccc4c3Cl)CC2)c1	-1.29% (inactive)	
O=C1CN(C(=O)COC(=O)c2ccccc2NCc2ccco2)c2ccccc2N1	-4.76% (inactive)	
CCOC(=O)c1c(C)[nH]c(C(=O)OCC(=O)N(CC(C)C)C2CCS(=O)(=O)C2)c1C (stereo unspecified)	4.1% (inactive)	
Cc1c(N(C)C(=O)c2ccccc2F)c(=O)n(-c2ccccc2)n1C	2.15% (inactive)	
COc1cccc(C(NC(=O)c2ccccc2F)NC(=O)c2ccccc2F)c1	-5.64% (inactive)	
CC(=NCCCNC1CCCCC1)C1=C(O)CC(C)(C)CC1=O	10.2% (inactive)	
O=C(NC1CCCc2ccccc21)C1CCN(c2c3c(nc4ncnn24)CCC3)CC1 (stereo unspecified)	-6.95% (inactive)	

SMILES	inhibition	inhibition [1]
O=C(O)C(Cc1ccccc1)N1C(=O)CCC1=O (stereo unspecified)	-3.06% (inactive)	
O=C(O)C(Cc1ccccc1)N1C(=O)c2ccccc2C1=O (stereo unspecified)	-1.57% (inactive)	
O=C(O)C(Cc1ccccc1)N1C(=O)c2cccc3cccc(c23)C1=O (stereo unspecified)	-2.21% (inactive)	
O=C(O)C(Cc1ccc(O)cc1)N1C(=O)c2c(Cl)c(Cl)c(Cl)c(Cl)c2C1=O (stereo unspecified)	16.9% (inactive)	
Cc1cccc(C)c1NC(=O)C(c1ccc([N+](=O)[O-])cc1)N1CCCCC1 (stereo unspecified)	-3.23% (inactive)	
Cc1onc(-c2ccccc2Cl)c1C(=O)Nc1ccc(-c2nnc3n2CCCCC3)cc1	9.09% (inactive)	
O=C(CNC(=O)c1cccs1)Nc1ccncc1	1.47% (inactive)	
Cc1cc(C(C)(C)C)oc1C(=O)N(CC(=O)NC1CCCC1)c1cccc(C(F)(F)F)c1	-5.56% (inactive)	
O=C(CC(c1ccccc1)c1cc(Br)ccc1O)N1CCCC1 (stereo unspecified)	-0.78% (inactive)	
Cc1[nH][nH]c(=O)c1C(c1cc(Br)ccc1O)c1c(C)[nH][nH]c1=O	0% (inactive)	
CCc1c(C(=O)O)[nH]c2ccc(Br)cc12	7.42% (inactive)	
CCOC(=O)c1[nH]c2ccccc2c1NC(C)=O	1.39% (inactive)	
CCOc1ccccc1NC(=O)CSCC(=O)Nc1ccccc1	0% (inactive)	
CCOC(=O)N1CCN(CC(O)COCC2=CCC3CC2C3(C)C)CC1 (stereo unspecified)	6.09% (inactive)	
C[C@@H](C(=O)Nc1ccc2ccccc2c1)[C@H]1C[C@]1(C)[C@H](NC(=O)OCc1ccccc1)c1ccccc1	4.76% (inactive)	
CCOC(=O)N1CCN(S(=O)(=O)N2CCCC(C(=O)NCc3ccccc3Cl)C2)CC1 (stereo unspecified)	-6.21% (inactive)	
CC(NC(=O)C1CCC1)c1ccc(Cl)cc1 (stereo unspecified)	-3.24% (inactive)	
Cc1ccc(-c2ccc(/C=N/N3C(=O)C4C5C=CC(C6CC56)C4C3=O)o2)c([N+](=O)[O-])c1 (stereo unspecified)	-2.05% (inactive)	
COCc1cc(C)nc(N/N=C/c2ccc(-c3ccc(Cl)cc3[N+](=O)[O-])o2)c1C#N	0.9% (inactive)	
Cc1ccc(-c2ccc(/C=N/N3C(=O)C4C5C=CC(CC5)C4C3=O)o2)c([N+](=O)[O-])c1 (stereo unspecified)	4.83% (inactive)	
O=C1C2C3C=CC(C4CC34)C2C(=O)N1/N=C/c1ccc(-c2ccc(Cl)cc2[N+](=O)[O-])o1 (stereo unspecified)	0% (inactive)	
Cc1nc2ccccn2c1C(=O)N/N=C/c1ccccc1Cl	0.65% (inactive)	
